Each structure is given as a SMILES string. Inconclusive results are not listed. Active and inactive are the calls of the source. The call rests on the fitted dose curve; in most records, active means well fitted activation curve with a large enough effect; inconclusive means small, poorly fitted or top-dose-only effect; inactive means flat fitted curve, though single readings scatter.

A short description of this assay: Primary redox qHTS assay for identification of artifact compounds. (AID 1845223). Conditions: Amplex Red/HRP redox cycling with DTT, fluorescence; series mostly up to 53.8 µM; redox activity (% of DA3003): at the top concentration. The source says: PI: Alexander Tropsha Ph.D.
UNC Eshelman School of Pharmacy
University of North Carolina, Chapel Hill, North Carolina
Hits from high-throughput screening (HTS) of chemical libraries are often false positives due to their interference with the assay detection technology. In response to this problem, we generated the largest publicly available library of chemical liabilities and developed a free webtool to predict HTS artifacts, both of which are described herein. More specifically, we generated, curated, and integrated HTS datasets for thiol reactivity, redox activity, and luciferase (firefly and nano) activity. Using these curated datasets, we developed and validated several Quantitative Structure-Interference Relationship (QSIR) models to predict nuisance behavior. […] These models were employed for virtual profiling of the National Center for Advancing Translational Science's (NCATS) in-house library, and 256 compounds for each assay were selected for the experimental validation of nuisance behavior. The BA for these external predictions ranged from 58 to 78% for compounds within the applicability domains of the models. […] The models developed in this study, along with aggregation models previously developed by our group (SCAM Detective) were implemented in "Liability Predictor," an online tool which may be used as part of chemical library design or for triaging HTS hits. Both the models and the curated datasets are publicly available at https://liability.mml.unc.edu/.
SEQUENCE No. (e.g., 1, 2, 3, etc.); […] (e.g., Cells, Incubation, Reagent, etc.); VALUE; DESCRIPTION.
1; Reagent; 3 uL; Amplex Red and HRP mixture.
2; Compounds and control; 16 nL; Kalypsis pin tool (Wako USA) equipped with a 1536-well pin head. […]
6; Detection; Fluorescence, ViewLux microplate reader, 525 nm excitation, 598 nm emission.
NOTES (numbers refer to Sequence numbers above)
1. 3 uL of a mixture containing Amplex Red (25 uM final concentration) and horseradish peroxidase (HRP; 250 mU/mL final concentration) in assay buffer (HBSS) was dispensed into all wells of a 1536-well assay plate (solid-bottom black plate; Greiner Bio One, Monroe, NC).
2. A Wako Pin-tool (Wako Automation, Richmond, VA) was used to transfer 16 nL of compounds (consisting of 7-plates in qHTS format, final concentration range 18.3 nM to 114 uM) or control DA3003 (final concentration range 1.22 nM to 40 uM).
3. 15 min. incubation at room temperature protected from light.
4. 1 uL of DTT (prepared fresh; final concentration 250 uM) was dispensed for a final assay volume of 4 uL.
5. Plates were centrifuged (121xg, 15 seconds) and incubated for 30 minutes at room temperature protected from light.
6. Samples were read for fluorescence (Ex/Em = 525(20)/598(25) nm) on a ViewLux CCD imager (PerkinElmer). Data were normalized to DMSO (0% activity) and DA3003 (10 uM final concentration; 100% activity) and the resulting percent inhibition data were fitted to a 4-parameter Hill equation using NCATS in-house software.
`CC1OC(OC2CCC3(C)C(CCC4(C)C3C=CC35OCC6(CCC(C)(C)CC63)CCC45C)C2(C)CO)C(OC2OC(CO)C(O)C(O)C2O)C(O)C1OC1OC(CO)C(O)C(O)C1O` (stereo not given): the redox activity (% of DA3003) was 12.4% [at 11.5 µM] (inactive).
`CC1(CO)CCCC2(C)C1C(OC(=O)c1ccccc1)CC1C(=O)OCC12O` (stereo not given): the “redox activity (% of DA3003)” value was -13.4% (inactive).
Regarding `C=CC1(C)CC2CCC3C(C)(C(=O)O)CCCC3(C)C2=CC1=O` (stereo not given), the “redox activity (% of DA3003)” value was -6.5% (inactive).
To `Cc1cc(CNC(=O)c2cc(C(=O)NCc3ccc(F)c(C)c3)ncn2)ccc1F` belongs -0.996% (inactive).
With `CC(=O)OCC1OC(O[C@H]2CC[C@]34C[C@]35CC(O)[C@]3(C)[C@@H]([C@H](C)CC/C=C(\C)C(=O)O)C(O)C[C@@]3(C)C5CC[C@H]4C2(C)C)C(O)C(O)C1OC1OCC(O)C(O)C1O` (stereo not given in full), the redox activity (% of DA3003) is -5.4% [at 11.5 µM] (inactive).
Regarding `COC(=O)C1=COC(O[C@@H]2O[C@H](CO)[C@@H](O)[C@H](O)[C@H]2O)C2C(C)C(=O)CC12` (stereo not given in full), the “redox activity (% of DA3003)” value was -11% (inactive).
In the case of `CC(NC(=O)CC(=O)O)C(=O)Nc1ccccc1C(N)=O` (stereo not given), the “redox activity (% of DA3003)” value was -14.9% (inactive).
To `CCC(=O)OCC(=O)[C@@]1(OC(=O)CC)[C@@H](C)C[C@H]2[C@@H]3CCC4=CC(=O)C=C[C@]4(C)[C@@]3(F)[C@@H](O)C[C@@]21C` belongs 6.36% (inactive); to `CC(C)(O)C(O)C(=O)OCc1ccc(O[C@@H]2O[C@H](CO)[C@@H](O)[C@H](O)[C@H]2O)cc1` (stereo not given in full), -18.7% [at 25.6 µM] (inactive).
As to `C=C1CC[C@@H]2C(C)(C)CCC[C@@]2(C)[C@@H]1CC/C(=C/C(=O)OC)COC(C)=O`, the “redox activity (% of DA3003)” value was -7.07% (inactive).
To `Cc1nc2cc(-c3cc(F)cc(C#N)c3)ccc2s1` belongs -7.09% (inactive).
`Cc1nnc(-c2ccc3occ(-c4ccc(S(C)=O)cc4)c3c2)o1` (stereo not given): the “redox activity (% of DA3003)” value was 8.34% (inactive).
Take `CC(C)N(CCCNC(=O)Nc1ccc(C(C)(C)C)cc1)C[C@H]1O[C@@H](n2ccc3c(N)ncnc32)[C@H](O)[C@@H]1O`: the “redox activity (% of DA3003)” value is 4.51% (inactive).
Consider `COc1cc2c(cc1O)C(c1ccc(O)cc1)C(C)C(C)C2` (stereo not given), for which the “redox activity (% of DA3003)” value is -9.65% (inactive).
To `C/C=C/C(=O)OC1/C=C/C(O)C(OC(C)=O)CCC(=O)OC1C` (stereo not given) belongs -16.7% (inactive).
`O=C(O)CCc1ccc(NCc2cccc3c2CCCN3CCOc2ccccc2)cc1F`: the “redox activity (% of DA3003)” value was 13.5% (inactive).
To `OC[C@H]1O[C@@H](OCCc2ccccc2)[C@H](O)[C@@H](O)[C@@H]1O` belongs -0.194% (inactive); to `COc1cc(C2OCC3(O)C(c4ccc(O[C@@H]5O[C@H](CO)[C@@H](O)[C@H](O)[C@H]5O)c(OC)c4)OCC23O)ccc1O` (stereo not given in full), -18.1% [at 25.6 µM] (inactive); to `CC(=O)O[C@H]1C[C@@H](O)C(C)(C)C2C[C@@H](OC(C)=O)[C@]3(C)C(CC[C@@]4(C)[C@H](c5ccoc5)OC(=O)[C@H]5O[C@]543)[C@]21C` (stereo not given in full), 7.71% [at 25.6 µM] (inactive).
For `CC(C)c1ccc2c(c1)CCC1[C@](C)(C(=O)O)CCC[C@]21C` (stereo not given in full), the “redox activity (% of DA3003)” value was 14.9% (inactive).
Regarding `C/C=C/C1OC2=C(C(=O)OC2(C)O)C(O)C1O` (stereo not given), the “redox activity (% of DA3003)” value is -16% (inactive).
The value for `COc1c(-c2ccc(O)cc2)cc(OC)c2c1oc1cc(O)c(OC3OC(CO)C(O)C3O)cc12` (stereo not given) was 16.4% [at 25.6 µM] (inactive); that for `COc1cc(O)c(C(=O)O)c(CCc2ccccc2)c1` was -16.4% (inactive).
For `COc1cc(/C=C/C(=O)O[C@@H]2C[C@](O)(C(=O)O)C[C@@H](O)[C@H]2O)ccc1O`, the “redox activity (% of DA3003)” value is -1.24% (inactive).
On to `CC(=O)OCC(Cc1ccccc1)NC(=O)C(Cc1ccccc1)NC(=O)c1ccccc1` (stereo not given), for which the “redox activity (% of DA3003)” value was 17.4% [at 25.6 µM] (inactive).
The value for `CC(C)c1ccc2c(c1)C(=O)CC1C(C)(C(=O)O)CCCC21C` (stereo not given) was 16% (inactive).
The value for `CC1(C)CC[C@]2(C(=O)O[C@@H]3O[C@H](CO)[C@@H](O)[C@H](O)[C@H]3O)CC[C@]3(C)C(=CCC4[C@@]5(C)CC[C@H](O[C@H]6O[C@H](CO)[C@@H](O)[C@H](O[C@@H]7O[C@H](CO)[C@@H](O)[C@H](O)[C@H]7O)[C@H]6O)C(C)(C)C5CC[C@]43C)[C@@H]2C1` (stereo not given in full) was 12.2% [at 11.5 µM] (inactive); that for `C=C1C(OC(C)=O)C(=O)C2C(C)(C)C(O)CCC2(C)C1CC(OC(C)=O)/C(C)=C/COC(C)=O` (stereo not given) was 14.7% [at 25.6 µM] (inactive); that for `COC(=O)C(CC1(O)c2ccccc2N2C(=O)C(CC(C)C)NC21)n1cnc2ccccc2c1=O` (stereo not given) was 0.656% [at 25.6 µM] (inactive).
Turning to `COc1cnc(-n2cnc(C)n2)c2[nH]cc(C(=O)C(=O)N3CCN(C(=O)c4ccccc4)CC3)c12`, the “redox activity (% of DA3003)” value is 6.26% (inactive).
For `C=C1C(OC(C)=O)CCC2(C)CCC(C(C)(C)O)CC12` (stereo not given), the “redox activity (% of DA3003)” value was 16.7% (inactive).
In the case of `CC(C)/C=C1/NC(=O)C(C(C)C)n2c1nc1c(O)cccc1c2=O` (stereo not given), the “redox activity (% of DA3003)” value is -1.1% (inactive).
Turning to `COc1cn(-c2ccc(-n3cccn3)cc2F)nc(-c2ccnn2-c2ccccc2)c1=O`, the “redox activity (% of DA3003)” value is -3.86% (inactive).
With `C/C=C/C=C/C(O)=C1/C(=O)[C@]2(C)C3/C(=C(O)/C=C/C=C/C)C(=O)C4(C)C1[C@]1(C)O[C@@]4(O)[C@@]3(C)O[C@@]12O`, the “redox activity (% of DA3003)” value was 8.83% [at 25.6 µM] (inactive).
Consider `CC1(C)[C@@H]2CC=C(CO[C@@H]3O[C@H](CO[C@@H]4OC[C@H](O)[C@H](O)[C@H]4O)[C@@H](O)[C@H](O)[C@H]3O)[C@H]1C2`, for which the “redox activity (% of DA3003)” value is -10.8% [at 25.6 µM] (inactive).
In the case of `CC(C)[C@@](O)(c1ccc2cc(OC(F)F)c(OC(F)F)cc2c1)c1cn[nH]n1`, the “redox activity (% of DA3003)” value was -1.11% (inactive).
To `CC(=O)OC1CC2(C)C(CCC(C)C23Cc2c(O)cc4c(c2O3)CNC4=O)C(C)(C)C1O` (stereo not given) belongs 7.34% [at 25.6 µM] (inactive); to `CC1(C)CC=C(C#Cc2ccccc2)c2cc(/C=C/c3ccc(C(=O)O)cc3)ccc21`, 0.328% (inactive).
The value for `COc1cc(O)cc2c1C(=O)OC(C)C2` (stereo not given) was -17.6% (inactive); that for `COC(O)(CC(C)C)C1Oc2cc(C)[nH]c(=O)c2O1` (stereo not given) was -17.4% (inactive).

The values are drawn from PubChem BioAssay (NCATS).
